How the values were obtained:
Format in all cases: functional
Plasmodium falciparum [1] = test: GSK_TCMDC: Inhibition of Plasmodium falciparum 3D7 in whole red blood cells, using parasite LDH activity as an index of growth. Test compounds present at 2uM
Plasmodium falciparum [2] = test: GSK_TCMDC: Inhibition of Plasmodium falciparum Dd2 in whole red blood cells, using parasite LDH activity as an index of growth. Test compounds present at 2uM
HepG2 = test: GSK_TCMDC: Percent inhibition of human HepG2 cell line. Test compounds present at 10uM.

| Structure (SMILES) | Inhibition (Plasmodium falciparum [1]) | Inhibition (Plasmodium falciparum [2]) | Inhibition (HepG2) |
| --- | --- | --- | --- |
| COc1cccc(Cc2cnc3nc(N)nc(N)c3c2C)c1 | 94% | 76% | 57% |
| Cc1cccc2nc(-c3ccc(-c4cccc(C(=O)NCCc5cn(C)cn5)c4)s3)[nH]c12 | 92% | 17% | 27% |
| CN(CCc1ccccc1)c1ncc(-c2ccccc2CNCc2ccccc2O)cn1 | 99% | 94% | 10% |
| O=C(C=Cc1ccc(Cl)c(Cl)c1)NCCCCCN1CCCC(CCCNC(=O)c2ccc3c(c2)OCO3)C1 (centres undefined) | 95% | 4% | 30% |
| COc1cc(/C=C/C(=O)NCC(CCNc2cc(=O)c3ccccc3[nH]2)NCc2cc(Br)cc(Br)c2)cc(OC)c1 (centres undefined) | 90% | 28% | 0% |
| Cc1cc(Nc2ccccc2)nc(NCCOc2ccccc2)n1.Cl | 100% | 48% | 0% |
| CN1CCC(C(=O)Nc2ccc(-c3cccc(-c4nc5cc(C(F)(F)F)ccc5[nH]4)c3)cc2)CC1 | 100% | 97% | 28% |
| Br.COc1ccc(CC(C)CON2C(N)=NC(N)=NC2(C)C)cc1 (centres undefined) | 94% | 96% | 59% |
| CCCNc1ccc(-c2cc(C(N)=O)c3[nH]cc(C4CCN(S(=O)(=O)CC)CC4)c3c2)cn1.O=C(O)C(F)(F)F | 99% | 42% | 6% |
| COc1cc(NC(=O)N2CCc3ccc(OCCC4CCCN4C)cc32)cc(C(F)(F)F)c1.O=C(O)C(F)(F)F (centres undefined) | 100% | 42% | 5% |
| CN1CCCC1CCOc1ccc2c(c1)N(C(=O)Nc1cc(Br)cc(C(F)(F)F)c1)CC2.O=C(O)C(F)(F)F (centres undefined) | 100% | 97% | 13% |
| CCOC(=O)c1c(SCc2cccc(F)c2F)[nH]c2ccccc2c1=O | 98% | 95% | 1% |
| CCN(CCCN1CCCCC1)c1cc(C)nc(Nc2cccc(C(F)(F)F)c2C)n1.O=C(O)C(F)(F)F | 99% | 37% | 57% |
| O=C(Nc1ccccc1-c1ccccc1)C1CCCN1C(=O)Nc1ccc(Cl)cc1 (centres undefined) | 96% | 90% | 0% |
| O=C(Nc1ccccc1)N(Cc1ccccc1-c1cccc(CNCc2ccc3c(c2)OCO3)c1)C1CCN(Cc2ccccc2)CC1.O=C(O)C(F)(F)F | 100% | 64% | 35% |
| COc1ccc(N2CCN(CCCCNC(=O)c3ccc(NC(=O)c4ccc(Cl)cc4)cc3)CC2)c(C)c1 | 100% | 51% | 42% |
| CC(C)(C)c1ccc(OCC(=O)NC2CCN(c3ccnc4cc(Cl)ccc34)C2)cc1.O=C(O)C(F)(F)F (centres undefined) | 98% | 100% | 17% |
| CCCNCc1ccc(-c2ccc(CN(Cc3ccc4c(c3)OCO4)C(=O)[C@H]3CCCO3)cc2)nc1.O=C(O)C(F)(F)F | 90% | 39% | 18% |
| Cn1c(Nc2nnc(C3CC3)s2)nc2cc(Nc3ccnc(Nc4cccc(CS(C)(=O)=O)c4)n3)ccc21 | 97% | 83% | 0% |
| COc1ccc(-c2cc(C(F)(F)F)n3ncc(C(=O)Nc4cc(C)ccc4O)c3n2)cc1OC | 100% | 100% | 2% |
| CCN1CCN(c2cc(C)c3cc(NC(=O)c4cccc(OC)c4)ccc3n2)CC1 | 99% | 15% | 5% |
| Br.CC1(C)NC(N)=NC(=N)N1OCCCSc1ccccc1 | 93% | 94% | 69% |
| N#Cc1cccc(Nc2nccc(NCC(O)c3cccc(C(F)(F)F)c3)n2)c1 (centres undefined) | 99% | 84% | 4% |
| CCN(CCCN1CCCCC1)c1cc(C)nc(Nc2ccc3c(c2)CCC3)n1.O=C(O)C(F)(F)F | 100% | 93% | 32% |
| Cc1noc(C)c1-c1cccc(CNCc2ccc(-c3ccc(-c4nc5cc(C(F)(F)F)ccc5[nH]4)cc3)cc2)c1.O=C(O)C(F)(F)F | 100% | 97% | 35% |
| COc1ccc(-c2cnc3ccc(NC4CCC(O)CC4)nn23)cn1 (centres undefined) | 98% | 73% | 54% |
| CC(=O)N[C@H](C(=O)Nc1ccc(-c2ccc(-c3nc4cc(C(F)(F)F)ccc4[nH]3)s2)cc1)C(C)C | 88% | 61% | 42% |
| CC(C)c1ccc(N(CC(=O)N/N=C/c2ccc(C(F)(F)F)cc2)S(=O)(=O)c2ccc(C(F)(F)F)cc2)cc1 | 91% | 44% | 2% |

Reference: ChEMBL document CHEMBL1157539, “Thousands of chemical starting points for antimalarial lead identification” (Nature, 2010)
